High-throughput results as filed in PubChem.
LDHA block: LDHA (human) enzyme inhibition. 480,000 compounds, 0.15% hits. activity change, % (values are at about 110 or 230 µM). P00338. purified LDHA, NADH/diaphorase-resazurin fluorescence; hits give low values; in the data active means activity change below about -30%; inconclusive means mostly about -25% to -30%;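 further: plate controls were DMSO wells for no effect and wells without enzyme for full effect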
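Human LDH5 at 2 nM final in Tris HCl pH 7.4 with 0.06 mM NADH and 0.2 mM pyruvate, reacted 5 minutes at room temperature. Remaining NADH coupled via diaphorase/resazurin; resorufin fluorescence read at 0 and 20 minutes, normalized to enzyme-free and DMSO wells.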
D2 PAM-1: potentiates the human D2 dopamine receptor allosterically. P14416. 360,000 compounds, 0.23% hits. AID 624464. DiscoveRx D2 beta-arrestin cells, luminescence, 90 min; 100% = 57 uM dopamine signal. potentiation, % (concentration not given with the values); in the data active means potentiation above about 50%; inconclusive means mostly about 30% to 49%
Target sequence (P14416 whole entry, looked up): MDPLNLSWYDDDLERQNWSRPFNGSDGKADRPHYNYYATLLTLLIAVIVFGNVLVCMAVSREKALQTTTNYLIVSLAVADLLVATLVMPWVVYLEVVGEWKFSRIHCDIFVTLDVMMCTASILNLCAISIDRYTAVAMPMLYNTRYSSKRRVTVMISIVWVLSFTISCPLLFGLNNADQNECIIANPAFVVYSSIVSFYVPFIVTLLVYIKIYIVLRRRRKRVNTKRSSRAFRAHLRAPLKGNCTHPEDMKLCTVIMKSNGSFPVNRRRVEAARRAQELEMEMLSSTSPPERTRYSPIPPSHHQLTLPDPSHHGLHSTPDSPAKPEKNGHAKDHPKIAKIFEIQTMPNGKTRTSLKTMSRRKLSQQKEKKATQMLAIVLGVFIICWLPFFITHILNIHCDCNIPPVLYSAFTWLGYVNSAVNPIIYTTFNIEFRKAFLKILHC
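D2 cells co-treated with compound plus 50 nM dopamine (EC20) for 90 min at 37 deg C to detect potentiation. Beta-arrestin recruitment was read as enzyme-fragment luminescence after 1 h at ambient temperature. Full response was set by 57 uM dopamine.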
D2 antag: antagonizes the human D2 dopamine receptor; 340,000 compounds, 2% hits; HEK293 TREx D2 cells, calcium flux, dopamine EC80; inhibition, % at 10 µM; in the data active means inhibition above about 30%; inactive means below that, where a call was filed; further: 0% is about no effect
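Tetracycline-induced HEK293 T-REx cells expressing D2 force-coupled to calcium signalling were dye-loaded, exposed to compound for 180 s, then challenged with an EC80 of dopamine; calcium flux was followed kinetically for a further 180 s.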
D2 PAM-2: positive allosteric modulators of human D2 dopamine receptor; HEK293 T-REx D2, calcium flux, EC20 dopamine potentiation; potentiation, % at 10 µM; 340,000 compounds, 0.34% hits;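 active means potentiation over 3 SD above the plate norm, cut at about 30% in these data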; further: 0% is about no effect
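Tetracycline-induced HEK293 T-REx cells force-coupled to calcium signalling expressed D2; compounds were pin-added after a 10 s baseline, read kinetically 180 s, then an EC20 dopamine challenge followed with a further 180 s calcium read.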
D2 ag-1: D2 dopamine receptor (human) agonism; P14416; HEK293 T-REx D2 cells, calcium flux agonist mode; activation, % at 2 µM; 340,000 compounds, 0.53% hits; AID 485358;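 active means activation over 3 SD above normal in the single-dose calcium agonist read, cut at about 30% in these data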; further: 0% is about no effect
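Agonism is scored from calcium flux in a force-coupled, inducible HEK293 cell line expressing D2, read kinetically for 180 s after compound addition against dopamine controls.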
D2 ag-2: human D2 receptor agonism in beta-arrestin assay; P14416; DiscoveRx PathHunter D2 beta-arrestin, luminescence, 90 min; 100% = 57 uM dopamine signal; activation, % (no concentration beside the values); 360,000 compounds, 0.084% hits; AID 624465; in the data active means activation above about 40%; inconclusive means between about 15% and that limit
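DiscoveRx PathHunter D2 beta-arrestin cells (2,100/well) attached overnight, then compound-stimulated 90 min at 37 C in HBSS/10 mM HEPES/0.1% Tween-20 buffer; beta-galactosidase complementation read by luminescence after 1 h at ambient temperature. Dopamine 57 uM final (EC100) as control.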
* = called active by the depositor; ? = inconclusive; . = no result given. In the library only some 2.1% were active in any assay of this set; here they are far more common.

SMILES	LDHA block	D2 PAM-1	D2 antag	D2 PAM-2	D2 ag-1	D2 ag-2
CC1=C(C(=O)Nc2ccccc2)C(c2cccs2)n2nnnc2N1 (stereo not drawn)	-9.3	-8.2	35.8*	2.3	-0.6	-1.6
COc1ccc(/C=C(\C#N)C(=O)OC2CCOC2=O)cc1 (stereo not drawn)	1.7	-14.8	33.4*	6.7	0.0	-1.4
CC(OC(=O)c1c2c(nc3ccccc13)/C(=C\c1ccc3c(c1)OCO3)CCC2)C(=O)Nc1ccc(S(N)(=O)=O)cc1 (stereo not drawn)	6.6	5.9	8.0	7.1	99.9*	9.4
Cc1ccc(N2C(=O)c3ccccc3NC23CCSC3)cc1 (stereo not drawn)	-0.5	.	.	.	.	.
CC(C)NC(=O)NC(=O)CN1CCCc2c(C(=O)NC(C)C)cccc21	3.1	.	.	.	.	.
Cc1noc(NS(=O)(=O)c2ccc(NC(=O)C34CC5CC(C3)CC(n3cnc(Cl)n3)(C5)C4)cc2)c1C	-4.3	3.1	-32.9	-0.6	0.1	0.6
CN=c1scc(C)n1/N=C/c1ccc(C#N)cc1	-2.2	.	.	.	.	.
CN(C)S(=O)(=O)c1ccc(Cl)c(NC(=O)C2CCN(S(=O)(=O)c3cccs3)CC2)c1	-9.3	-5.2	31.1*	-19.1	0.2	-1.5
COCCn1cnc2c1c(=O)n(CC(=O)Nc1ccccc1F)c(=O)n2Cc1ccccc1	3.0	.	.	.	.	.
Cc1cc(=O)oc2c3c(cc(OCC(=O)NCC(=O)N[C@H](C(=O)O)C(C)C)c12)OC(C)(C)CC3	-5.3	2.5	30.1*	13.8	-0.2	1.2
O=C(Cc1c[nH]c2ccccc12)NC1CCCNC1=O (stereo not drawn)	-2.8	.	.	.	.	.
CN(C)c1ccc(NC(=O)c2cc(C(C)(C)C)cc(C(C)(C)C)c2)cc1	9.5	.	.	.	.	.
Cc1ccc(SCCNS(=O)(=O)c2ccc(F)cc2)cc1	3.7	1.6	-2.6	6.4	-0.1	-6.1
Cc1ccccc1C(=O)O/N=C/c1c(N2CCOCC2)n(C)c2ccccc12	-10.6	179.6*	-6.4	-5.9	0.8	?
CCN(CC)CCn1c(=S)[nH]c2cc(C(=O)NCc3ccc(C)cc3)ccc2c1=O	-8.4	-14.2	36.4*	-12.0	-0.4	-0.2
CC1CCCN(CCOc2ccc3ccccc3c2Br)C1 (stereo not drawn)	-15.5	-12.4	71.5*	-27.4	0.1	-3.5
Cc1cc(S(=O)(=O)N2CCN(c3ccccn3)CC2)ccc1F	-5.0	0.5	33.0*	-5.3	-0.2	0.4
CCN(CC)C(=O)CSc1nc2nc(C)cc(C)c2c(=O)[nH]1	-9.5	-2.2	-15.1	-5.6	-0.3	2.1
Cc1ccc(NC(=O)Nc2cn(CC(C)C)c(=O)c3ccccc23)c(C)c1	-21.5	.	.	.	.	.
C=CCn1c(COc2ccccc2)nnc1SCC(=O)O	-1.1	-23.6	-5.9	32.5*	0.4	-2.0
CSC1=C(C#N)C(c2ccccc2C)C(C#N)=C(N)N1 (stereo not drawn)	-36.1*	-26.5	3.4	1.6	0.8	-9.6
O=C(CCCc1ccccc1)c1ccccc1	-4.5	-5.9	-11.7	26.4	-0.1	-1.4
CCN(CC)CC#CCC(O)(c1ccccc1)c1ccc(Br)cc1 (stereo not drawn)	0.1	-19.6	34.5*	-19.8	0.2	0.0
COc1ccc(O)c(CN2CCCC(N3CCN(c4ccccc4OC)CC3)C2)c1 (stereo not drawn)	-0.2	-24.4	0.8	-11.4	0.2	5.6
COc1ccc(-c2nc(C#N)c(N3CCC(Cc4ccccc4)CC3)o2)cc1OC	9.2	.	.	.	.	.
SMILES	LDHA block	D2 PAM-1	D2 antag	D2 PAM-2	D2 ag-1	D2 ag-2
CC(Sc1ncccn1)C(=O)O (stereo not drawn)	8.4	.	.	.	.	.
CCOc1ccc2[nH]cc(S(=O)(=O)c3ccc(C)cc3)c(=O)c2c1	-2.9	-2.4	-9.2	2.2	-0.5	0.1
CCCCCCn1c(NC)nc2c1c(=O)n(C)c(=O)n2C	-3.1	.	.	.	.	.
Oc1ccc(C=Nc2cccc3ccccc23)cc1	22.0	.	.	.	.	.
O=C(CCc1ccccc1)NC(=S)Nc1cccc(Br)c1	0.6	79.7*	-5.4	6.2	0.4	?
c1ccc2c(c1)OCC(CNCC1COc3ccccc3O1)O2 (stereo not drawn)	1.2	-9.8	64.2*	-28.1	36.9*	0.9
CCOc1ccc(CNC(=O)C2CCCN(S(C)(=O)=O)C2)cc1OC (stereo not drawn)	-2.1	-7.1	52.1*	4.3	0.3	-0.7
COc1ccc(N/C(N)=N/c2nc(C)cc(C)n2)cc1	0.9	-4.8	.	.	.	-2.1
CC(=O)c1ccc(OCC(O)CN(C)CCOc2ccc(Br)cc2)cc1 (stereo not drawn)	-6.2	-8.9	43.8*	-25.8	2.8	2.2
COc1ccc(-n2nc([N+](=O)[O-])c(=NCc3ccco3)n2O)cc1	-3.1	?	17.5	6.9	-0.3	?
O=C(Nc1ccc(NC(=O)c2cccs2)cc1)c1ccc2c(c1)OCO2	-10.3	-4.1	-4.6	-6.2	0.7	-3.8
CC(=O)Nc1ccccc1C(=O)N1CC(C)OC(C)C1 (stereo not drawn)	-3.4	-15.7	1.4	39.7*	0.8	-0.6
O=C(Cc1ccccc1)N[C@@H](Cc1ccc(O)cc1)C(=O)O	.	.	36.0*	3.1	-0.1	.
CS(=O)(=O)Nc1ccc(C(=O)N2CCN(c3ccccc3F)CC2)cc1	-4.9	-3.2	63.5*	-5.9	-0.4	-1.9
O=C(O)/C=C/C(=O)NCCc1ccc(Cl)cc1	-5.9	-8.4	13.7	-7.0	7.6	-1.7
COc1ccc(OC)c(NC(=O)C2CCN(S(=O)(=O)c3c(C)noc3C)CC2)c1	10.2	-23.0	20.7	-3.5	0.3	-2.4
CCC(C)NC(=O)CN1C(=O)COc2ccc(S(=O)(=O)N3CCOCC3)cc21 (stereo not drawn)	-5.1	2.6	43.6*	-8.6	0.1	-1.1
COc1ccc(Cl)cc1NC(=O)C(C)N1CCN(c2ccccn2)CC1 (stereo not drawn)	-2.7	-3.9	-1.2	-10.0	31.3*	-5.0
Cc1ccc(C2CC(c3ccccc3)=NN2c2ccccc2)o1 (stereo not drawn)	0.1	-8.9	35.6*	-2.6	-0.9	-5.8
c1csc(CSc2nc3ccccc3s2)c1	-3.6	7.4	39.1*	13.4	0.4	-1.0
COc1ccc(OCc2cc(C(=O)N3CCCC(CO)C3)no2)c2ccccc12 (stereo not drawn)	31.0	73.5*	3.6	-3.8	0.3	14.9
COc1ccc(N2CCN(Cc3nc(N)nc(Nc4ccccc4OC)n3)CC2)cc1	3.4	-4.5	7.7	8.8	-0.2	-4.2
Cc1ccc(NC(=O)Nc2nc(-c3ccc(C)s3)cs2)cc1	-4.6	-0.3	-11.0	45.3*	0.9	2.7
Clc1ccc(Cl)c(OCCN2CCCC2)c1	-11.4	-5.4	46.7*	-14.0	0.8	4.4
CC1Cc2nc(SCC(=O)OCc3ccccc3)n(C)c(=O)c2S1 (stereo not drawn)	-2.9	-10.6	-5.0	34.9*	-1.3	-1.0
COC(=O)C1=CN(C(C)C)C=C(C(=O)OC)C1c1ccc(C)s1	6.2	.	.	.	.	.
